# Reference: publication PMC11062922 (Nature Chemical Biology, 2023)
# Where two headings read alike, the source gives them in different places.
# Key:
# Set-up in all cases: species or system human, MV4-11 + K-562 + COLO205 + SK-N-BE2 + OVCAR-8
# FRK = settings: read-out: apparent Kd, n = 1
# ATR = settings: read-out: apparent Kd, n = 1
# MAPKAPK2 = settings: read-out: apparent Kd; compound concentrations:100 nM and 1000 nM (sheet 'Samples'); n = 1
# ACAD11 = settings: read-out: apparent Kd, n = 1
# NQO2 = settings: read-out: apparent Kd, n = 1
# ULK3 = settings: read-out: apparent Kd, n = 1
# JAK2 = settings: read-out: apparent Kd, compound concentrations: 100 nM and 1000 nM (sheet 'Samples'), n = 1
# CDK5 = settings: read-out: apparent Kd; compound concentrations: 100 nM and 1000 nM (sheet 'Samples'), CATDS: 1.3495473564992901E-2; n = 1
# FGFR1 = settings: read-out: apparent Kd, n = 1
# IRAK4 = settings: read-out: apparent Kd, n = 1
# JAK1 = settings: read-out: apparent Kd, n = 1
# MAP4K1 = settings: read-out: apparent Kd, compound concentrations: 100 nM and 1000 nM (sheet 'Samples'), n = 1
# STK26 = settings: read-out: apparent Kd; compound concentrations: 100 nM and 1000 nM (sheet 'Samples'), CATDS: 6.0521031511701004E-3; n = 1
# NLK = settings: read-out: apparent Kd, n = 1
# PIK3CA = settings: read-out: apparent Kd, n = 1
# CDK6 = settings: read-out: apparent Kd, n = 1
# MAP2K1 = settings: read-out: apparent Kd; compound concentrations:100 nM and 1000 nM (sheet 'Samples'); n = 1
# DJA1 = test system: T1, DJA1; settings: read-out: apparent Kd; compound concentrations: 100 nM and 1000 nM (sheet 'Samples'), CATDS: 0.110016860770891; n = 1
# T1 construct: gene DNAJA1
# PRKCB = settings: read-out: apparent Kd; compound concentrations:100 nM and 1000 nM (sheet 'Samples'); n = 1
# CDC7 = settings: read-out: apparent Kd; compound concentrations: 100 nM and 1000 nM (sheet 'Samples'), CATDS: 4.51819013017992E-2; n = 1
# [1] = compound concentrations:100 nM and 1000 nM (sheet 'Samples')
smiles,measurement,setting,value
NCCNS(=O)(=O)c1ccc(-c2ccnc3[nH]ccc23)cc1 [GSK977617A],potency estimated from few doses,FRK; [1],832 nM
Cc1ccc2c(-c3ccncc3)c(-c3ccc(F)cc3)nn2c1.Cl [GW461484A],potency estimated from few doses,ATR; [1],838 nM
same,potency estimated from few doses,FRK; [1],887 nM
same,potency estimated from few doses,MAPKAPK2,573 nM
CN(c1ccc(NC(=O)N2CCN(CCCN3CCOCC3)CC2)cc1)c1ccnc(Nc2ccc(CS(C)(=O)=O)cc2)n1.Cl [GW830899A],potency estimated from few doses,"ACAD11; compound concentrations: 100 nM and 1000 nM (sheet 'Samples'), CATDS: 1.8100646511475499E-2",2060 nM
same,potency estimated from few doses,"NQO2; compound concentrations: 100 nM and 1000 nM (sheet 'Samples'), CATDS: 3.2370847772948297E-2",552 nM
same,potency estimated from few doses,"ULK3; compound concentrations: 100 nM and 1000 nM (sheet 'Samples'), CATDS: 2.3659630965279298E-2",1010 nM
CCn1c(-c2nonc2N)nc2c(C#CCN)ncc(OCCCN)c21.O=C(O)C(F)(F)F [GSK561866B],potency estimated from few doses,JAK2; CATDS: 0.29802313015986498,12.9 nM
COc1ccc(Nc2ncc(C#N)c(Nc3ccccc3C(N)=O)n2)cc1N1CCN(C)CC1.Cl [GSK1558669A],potency estimated from few doses,CDK5,85 nM
same,potency estimated from few doses,"FGFR1; compound concentrations: 100 nM and 1000 nM (sheet 'Samples'), CATDS: 1.43157906499466E-2",74.1 nM
same,potency estimated from few doses,"IRAK4; compound concentrations: 100 nM and 1000 nM (sheet 'Samples'), CATDS: 1.0871423307460401E-2",148 nM
same,potency estimated from few doses,"JAK1; compound concentrations: 100 nM and 1000 nM (sheet 'Samples'), CATDS: 1.7272230930398098E-2",49.5 nM
same,potency estimated from few doses,MAP4K1; CATDS: 8.9293608568362503E-3,270 nM
same,potency estimated from few doses,STK26,1650 nM
same,potency estimated from few doses,"ULK3; compound concentrations: 100 nM and 1000 nM (sheet 'Samples'), CATDS: 2.8443328776369899E-2",20 nM
CC(C)N1CCC(n2cnc(-c3ccc(F)cc3)c2-c2ccnc(N)n2)CC1 [SB-223132],potency estimated from few doses,FGFR1; [1],2190 nM
same,potency estimated from few doses,MAPKAPK2,7.02 nM
same,potency estimated from few doses,NLK; [1],195 nM
O=C1NC(=O)C(N2CCc3ccccc32)=C1c1ccccc1Cl [SB-373598],potency estimated from few doses,ATR; [1],605 nM
same,potency estimated from few doses,FGFR1; [1],1250 nM
same,potency estimated from few doses,FRK; [1],330 nM
same,potency estimated from few doses,ULK3; [1],1450 nM
Clc1cc(Cl)cc(Nc2ccnc(Nc3cc(Cl)cc(Cl)c3)n2)c1 [GSK175726A],potency estimated from few doses,"ATR; compound concentrations: 100 nM and 1000 nM (sheet 'Samples'), CATDS: 1.4419933534352201E-2",267 nM
same,potency estimated from few doses,"FRK; compound concentrations: 100 nM and 1000 nM (sheet 'Samples'), CATDS: 1.3675373024535401E-2",305 nM
same,potency estimated from few doses,JAK2; CATDS: 2.01521439750539E-2,131 nM
CCn1c(-c2nonc2N)nc2c(C#CC(C)(C)O)nc(CN3CCCC3)cc21 [GSK1000163A],potency estimated from few doses,"NLK; compound concentrations: 100 nM and 1000 nM (sheet 'Samples'), CATDS: 0.163177352109245",1980 nM
Cl.Nc1c(C(=O)c2cccc(C#CCN3CCCCC3)c2)cnn1-c1ccc(F)cc1 [RO1154461-001],potency estimated from few doses,"FGFR1; compound concentrations: 100 nM and 1000 nM (sheet 'Samples'), CATDS: 1.0359283946495801E-2",1680 nM
same,potency estimated from few doses,"FRK; compound concentrations: 100 nM and 1000 nM (sheet 'Samples'), CATDS: 1.2851217136808301E-2",829 nM
same,potency estimated from few doses,"JAK1; compound concentrations: 100 nM and 1000 nM (sheet 'Samples'), CATDS: 1.11252993768114E-2",1290 nM
same,potency estimated from few doses,JAK2; CATDS: 2.2434778262680002E-2,240 nM
O=C1N=C(NCCCc2ccccc2)S/C1=C\c1ccc2ncccc2c1 [RO4493941-000],potency estimated from few doses,"PIK3CA; compound concentrations: 100 nM and 1000 nM (sheet 'Samples'), CATDS: 0.11301780685695401",241 nM
Cc1cc(-c2ccnc(Nc3cccc(C#N)c3)n2)cc(C)c1O [GSK1440913A],potency estimated from few doses,"ACAD11; compound concentrations: 100 nM and 1000 nM (sheet 'Samples'), CATDS: 0.11808512095338899",425 nM
CNCC#Cc1c(F)ccc2c1/C(=C/c1[nH]ccc1OC)C(=O)N2.Cl [RO0281601-001],potency estimated from few doses,"CDK6; compound concentrations: 100 nM and 1000 nM (sheet 'Samples'), CATDS: 2.2252804154739798E-2",1820 nM
same,potency estimated from few doses,"JAK1; compound concentrations: 100 nM and 1000 nM (sheet 'Samples'), CATDS: 3.3581024780386999E-2",520 nM
same,potency estimated from few doses,MAP4K1; CATDS: 2.76705176427572E-2,879 nM
CN(C)CC(O)COc1ccc(Nc2nccc(-c3cnn4nc(N5CCOCC5)ccc34)n2)cc1 (stereo not drawn) [GW767488X],potency estimated from few doses,CDK6; [1],1050 nM
same,potency estimated from few doses,IRAK4; [1],1630 nM
same,potency estimated from few doses,NLK; [1],2180 nM
same,potency estimated from few doses,NQO2; [1],1230 nM
CNCc1ccc(-c2cc(-c3nc(-c4ccc(S(=O)(=O)C(C)C)cc4)cnc3N)on2)cc1 [VE-822],potency estimated from few doses,ACAD11; [1],321 nM
same,potency estimated from few doses,"ATR; compound concentrations: 100 nM and 1000 nM (sheet 'Samples'), CATDS: 0.44999345055434797",7.76 nM
same,potency estimated from few doses,MAP2K1,2120 nM
CS(=O)(=O)Nc1cccc(-c2ccc3c(NC(=O)C4CC4)n[nH]c3c2)c1 [SB-742864],potency estimated from few doses,DJA1,1630 nM
CCn1c(-c2nonc2N)nc2c(C#CC(C)(C)O)nc(O[C@@H](CN)c3ccccc3)cc21.O=C(O)C(F)(F)F [GSK1007102B],potency estimated from few doses,PRKCB,111 nM
CN(c1ccc(NC(=O)NCCN2CCOCC2)cc1)c1ccnc(Nc2ccc(CS(C)(=O)=O)cc2)n1.Cl [GW830365A],potency estimated from few doses,"PIK3CA; compound concentrations: 100 nM and 1000 nM (sheet 'Samples'), CATDS: 0.11596893366526",201 nM
CS(=O)(=O)Nc1ccc(-c2ccnc3[nH]ccc23)cc1 [GSK993273A],potency estimated from few doses,ACAD11; [1],1040 nM
same,potency estimated from few doses,MAP2K1,1720 nM
O=C1N=C(NCc2cccs2)O/C1=C\c1ccc2ncccc2c1 [RO4624208-000],potency estimated from few doses,CDC7,2100 nM
Cc1cccc(Nc2nc(N[C@H]3CCNC3)ncc2C(N)=O)c1.Cl [GSK2197149A],potency estimated from few doses,IRAK4; [1],1570 nM
same,potency estimated from few doses,JAK1; [1],1240 nM
same,potency estimated from few doses,PIK3CA; [1],110 nM
